Data on 27 compounds can be found in PubChem BioAssay.

This assay in a line: basal RPMI8226 mitochondrial membrane potential changes, profiling panel, cell-based, JC-1 fluorescence, 24 h, 100 nL compound (AID 1169). Also: test concentration not given here. Particulars: RPMI8226 myeloma, JC-1 mitochondrial potential fluorescence, higher = more signal.
Consider `COc1ccc(C#Cc2ccc3c(c2)[C@]2(C(=O)N3)[C@H](c3ccc(O)cc3)N3[C@H](c4ccccc4)[C@H](c4ccccc4)OC(=O)[C@H]3[C@@H]2C(=O)O)cc1`, for which the z-score was -0.28.

In the case of `COC(=O)[C@@]1(Cc2ccccc2)[C@H]2c3cc(C(=O)N(C)C)n(CCN4CNCC4=O)c3C[C@H]2CN1C(=O)c1ccccc1`, the z-score was -0.874.

Consider `O=C1OCC=C[C@H]2OC34C=CCN(Cc5ccccc5)C(=O)[C@H]3N(CCCCCCO)C(=O)[C@@H]4[C@@H]12` (some centres not stated), for which the z-score is -0.822.

Regarding `COc1cc2c(cc1OC)CN(C(=O)[C@@H]1[C@H]3C(=O)O[C@H](c4ccccc4)[C@H](c4ccccc4)N3[C@H](c3ccc(OCCO)cc3)[C@@]13C(=O)Nc1ccccc13)CC2`, the z-score was -0.592.

`COCCOC(=O)N1C(=O)[C@@]2(c3cc(C#CC4=CCCCC4)ccc31)[C@H](C(=O)N1CCCCCCC1)[C@H]1C(=O)O[C@H](c3ccccc3)[C@H](c3ccccc3)N1[C@@H]2c1ccc(O)cc1`: the z-score was -0.386.

With `C=CCC(OC(C)=O)[C@@H]1[C@@H](N(Cc2cc3ccccc3o2)C(=O)Cc2ccc(F)cc2)c2cc(OCCCO)ccc2N1C(=O)c1ccc2ccccc2c1` (some centres not stated), the z-score was -0.159.

As to `CCOC(=O)C[C@H]1[C@H](OC(=O)Cc2ccc3c(c2)OCO3)[C@@H](NC(=O)Cc2ccc(OC)cc2)c2cc(OCCCO)ccc2N1C(=O)c1ccc2ccccc2n1`, the z-score is 0.628.

As for `COCCOC(=O)N1C(=O)[C@@]2(c3cc(C#Cc4ccc(OC)cc4)ccc31)[C@H](c1ccc(O)cc1)N1[C@H](c3ccccc3)[C@H](c3ccccc3)OC(=O)[C@H]1[C@@H]2C(=O)N1CCCCCCC1`, the z-score is -0.464.

In the case of `COC(=O)[C@@]1(Cc2ccccc2)[C@H]2c3cc(C(=O)N(C)C)n(Cc4c(CO)[nH]cc(C)c4=O)c3C[C@H]2CN1C(=O)c1ccccc1`, the z-score stood at 0.445.

Turning to `CN(C)C(=O)[C@]1(CCS(=O)(=O)c2ccccc2)N=C(c2ccc(OCCCO)cc2)O[C@@H]1c1ccccc1N=[N+]=[N-]`, the z-score is -1.18.

`CCCCCCc1nc(-c2cc(C)c(OC)c(C)c2)c(C)c2c1[Si](C(C)C)(C(C)C)OC2`: the z-score was -0.18.

The compound `CC(C)C[C@@H]1NC(=O)[C@@H]2C[C@H](C(=O)NCCCCCN)[C@H](c3ccc(O)cc3)N2C1=O` gave a z-score of 0.7.

`C[C@H]1NC(=O)[C@@]23C(=O)N[C@@H](Cc4ccccc4)C2[C@H](C)[C@@]2(C)O[C@H]2C3/C=C/C/C=C\CNC(=O)[C@H](Cc2ccccc2)NC1=O` (some centres not stated) had a z-score of 0.331.

Turning to `C=CC[C@]1(C(=O)NCCN2CCOCC2)N=C(c2ccc(OCCCO)cc2)O[C@H]1c1ccccc1CN=[N+]=[N-]`, the z-score is -1.08.

Consider `O=C1O[C@H](c2ccccc2)[C@H](c2ccccc2)N2[C@H]1[C@@H](C(=O)Nc1nc3ccccc3s1)[C@]1(C(=O)Nc3ccccc31)[C@H]2c1ccc(OCCO)cc1`, for which the z-score is -1.07.

Take `CN1C(=O)C2C=CC(C(O)c3cccc(O)c3)N(Nc3ccccc3)C2C1=O` (configuration not stated): the z-score is -0.419.

For `C=C(COC)/C(=C/C[C@H](OC(=O)c1ccncc1)c1ccccc1OCCO)c1cnc2ccccc2c1`, the z-score was -0.32.

For the compound `[N-]=[N+]=Nc1ccccc1[C@@H]1OC(c2ccc(OCCCO)cc2)=N[C@]1(Cc1ccccc1)C(=O)NCC(O)CO` (some centres not stated), the z-score was -1.15.

With `CCOc1cc(C(O)C2C=CC3C(=O)N(C)C(=O)C3N2Nc2ccccc2)ccc1O` (configuration not stated), the z-score was -0.868.

As for `CCOC(=O)C1=C[C@@H](c2ccccc2)N(S(=O)(=O)c2ccc(C)cc2)[C@H]1c1ccccc1Cl`, the z-score worked out at 1.01.

On to `COC(=O)c1c2oc(c1C(=O)OC)C(=O)N(Cc1ccccc1)Cc1cn(nn1)C[C@H](Cc1ccccc1)NC(=O)N[C@H](CO)CC2`, for which the z-score was -0.201.

As for `O=C(CS)NCCCCCNC(=O)[C@@H]1C[C@@H]2C(=O)N3CCC[C@H]3C(=O)N2[C@@H]1c1cccc(OCCO)c1`, the z-score is -0.00798.

In the case of `C=C[C@@H](COC(C)=O)N(C(=O)OC(C)(C)C)S(=O)(=O)c1ccc(Br)cc1`, the z-score is -0.212.

On to `COc1cccc(/C=C/C=O)c1`, for which the z-score is -0.109.

For the compound `COc1ccc(CN(C2=CC[C@@]3(C(N)=O)C(=O)C(Cl)=C(Cl)C(=O)[C@@]3(C#N)C2)S(=O)(=O)c2ccc(Br)cc2)cc1`, the z-score was -0.885.

As to `O=C1O[C@@H](c2ccccc2)[C@@H](c2ccccc2)N2[C@@H](c3ccc(O)cc3)[C@]3(C(=O)Nc4ccc(C#CC5=CCCCC5)cc43)[C@@H](C(=O)NC[C@H](O)c3ccccc3)[C@H]12`, the z-score was -1.06.

In the case of `Cc1ccccc1C(O)C1C=CC2C(=O)N(C)C(=O)C2N1N(c1ccccc1)c1ccccc1` (configuration not stated), the z-score is -0.217.
